What all share (test): NCI-60 one-dose screen, 48 h (100 = growth as untreated, 0 = no growth, -100 = all killed)
Details in all cases: 10 µM unless noted

The test system of test [1] is SK-MEL-2 melanoma.
For test [2], the system named is EKVX NSCLC.
Test [3] deals with SN12C renal.
The subject of test [4] is UO-31 renal.
The test system of test [5] is TK-10 renal.
Test [6] relates to ACHN renal.
Test [7] deals with CAKI-1 renal.
For test [8], the system named is A498 renal.
Test [9] has as its system CCRF-CEM leukemia.
The subject of test [10] is SR leukemia.
In test [11] the test system is RPMI-8226 leukemia.
Test [12] has as its system OVCAR-8 ovarian.
Test [13] relates to OVCAR-5 ovarian.
Test [14] concerns OVCAR-4 ovarian.
The test system of test [15] is SK-OV-3 ovarian.
The test system of test [16] is IGROV1 ovarian.
For test [17], the system named is OVCAR-3 ovarian.
Test [18] has as its system HS 578T breast.
In test [19] the test system is NCI/ADR-RES ovarian.

The results in this text go back to PubChem BioAssay (NCI).

The panel holds about 83,000 compounds, 20% with a hit somewhere; the sample as a whole holds those more often.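 Treatment: one concentration, 48 hours, 96-well format. Scoring: percent growth, with anything below 10 considered active.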 Unmarked numbers belong to inactive results. The source made the active and inactive calls.

For `NC(=S)Nc1cccc(O)c1`, the growth in test [1] was 99.1%; in [2], 93%; in [3] it was 95.9%; in test [4], 80%; in [5], 91.8%; in [6], 90.3%. Moreover, the growth in test [7] was 90%; in test [8] it was 115%; in test [9] it was 103%; in test [10], 82.4%; in [11] it was 88.5%; in test [12], 94.2%. In addition, the growth in test [13] was 96.3%; in test [14], 107%; in test [15], 101%; in [16], 98%; in test [17], 110%; in test [18], 102%. Moreover, the growth in test [19] is 94.2%.
With `COC(=O)[C@]12CC[C@@H](C)[C@H](C)[C@@H]1C1=CC[C@@H]3[C@@]4(C)C(C=O)=C[C@@](C)(COC(C)=O)[C@@H]4C(=O)C[C@@]3(C)[C@]1(C)CC2`, the growth in [1] was 43%; in test [2], 36.1%; in test [3] it was 43.6%; in [4], 34.1%; in test [5] it was 36.8%; in test [6], 23.5%. In addition, the growth was 44.6% in test [7]; 60.5% in [8]; 43.9% in test [9]; 48.3% in test [10]; 26% in [11]; 41.5% in [12]. For the same compound, the growth in test [13] is 68.8%; in [14] it was 38.1%; in [15] it was 42.3%; in test [16], 46.3%; in [17], 39.1%; in test [18], 65.1%. In addition, the growth in test [19] was 34%.
For `O=C(NCCCNc1cc(-c2cn(-c3ccccc3)nc2-c2cccc(O)c2)ccn1)c1cccc(O)c1`, the growth in [1] was 83.5%; in test [2], 71.4%; in test [3] it was 76.6%; in [4], 85.8%; in test [5] it was 115%; in [6] it was 89.4%. Also, the growth in [7] is 98.4%; in test [8], 102%; in test [9], 40.5%; in [10], -9.11% (active); in [11], 45.2%; in test [12] it was 40.9%. The growth in [13] is 107%; in test [14] it was 67.8%; in test [15], 69.3%; in [16] it was 84.5%; in test [17], 58.3%; in [18], 34.2%. The growth in [19] is 95%.
For `Cc1cc(NCCCCNc2ccnc3cc(Cl)ccc23)nc(Nc2ccc(C(=O)N3CCCCC3)cc2)n1`, the growth in test [1] was -63.1% (active); in test [2], 41.1%; in test [3], 29.6%; in test [4], 33.5%; in test [5] it was -49.2% (active); in test [6], -4.47% (active). Besides, the growth in test [7] is 79.5%; in test [8], 53.4%; in test [9], -20% (active); in [10] it was -29% (active); in test [11], -35.8% (active); in test [12], 7.65% (active). Further, the growth in [13] is 82.7%; in [14] it was 34.8%; in test [15], 97.2%; in [16], 29.8%; in test [17] it was 8.51% (active); in [18], -28.9% (active). In addition, in test [19], the growth was 47.5%.
As to `C[n+]1cc2cc(C(N)=O)[nH]c3c(=N)c(Cl)c(N)c1c23`, the growth in [1] was 96.1%; in test [2], 101%; in test [3], 53.6%; in test [4], 81.1%; in [5], 73.9%; in test [6], 39%. In addition, the growth in [7] is 79.9%; in test [8], 71.9%; in test [9] it was 37.6%; in test [10], 37.6%; in [11] it was 73%; in [12], 43.1%. Also, the growth in test [13] was 62%; in test [14] it was 73%; in test [15], 60%; in [16], 65.1%; in test [17], 63.1%; in test [18], 108%. Further, the growth in test [19] was 60%.
Turning to `CCCCCCCCCCCCCCCCCCOc1ccccc1CC(=O)OCCC[N+](C)(C)C`, the growth in test [1] was 87.7%; in test [2], 79%; in test [3], 36%; in test [4], 90.1%; in test [5], 50.1%; in test [6], 67.5%. For the same compound, the growth in test [7] is 43.6%; in [8] it was 98.5%; in test [9], 25.7%; in test [10], 56.6%; in test [11], 38.1%; in test [12] it was 43.8%. Also, the growth in test [13] was 46.9%; in test [14], 35%; in test [15], 94.2%; in test [16] it was -15.2% (active); in test [17] it was 64.3%; in [18] it was 67.2%. Also, the growth in [19] is 100%.
Regarding `S=C(Cc1ccc2c(c1)CCCC2)N1CCOCC1`, the growth in test [1] was 87.1%; in test [2], 97.5%; in [3], 101%; in test [4], 92.2%; in test [5], 106%; in test [6] it was 101%. For the same compound, the growth was 102% in [7]; 101% in [8]; 119% in [9]; 94.7% in test [10]; 112% in test [11]; 104% in test [12]. In addition, the growth was 99.2% in [13]; 96.6% in test [14]; 98.2% in test [15]; 101% in test [16]; 107% in test [17]; 115% in test [18]. Also, the growth in test [19] was 105%.
In the case of `O=C1/C(=C/c2ccc(F)cc2)C=C(c2ccccc2)N1CCc1ccccc1`, the growth in [1] is 55.5%; in test [2], 56.9%; in [3], 58.3%; in [4], 51%; in test [5], 62.4%; in [6], 38.6%. Also, the growth in test [7] was 76%; in test [8], 81.3%; in [9], 95%; in test [10] it was 46.5%; in test [11], 89.3%; in test [12], 45.6%. The growth in [13] was 78.7%; in test [14], 39.3%; in test [15], 29.1%; in test [16], 62.3%; in [17], 53.1%; in test [18] it was 42.1%. In addition, the growth in test [19] was 58.2%.
